{"source": "PubChem BioAssay", "note": "Entries with a potency or affinity are not part of this list. Calls of active or inactive are those of the source. Unless noted, no cut-off is given here; in the data, nearly all actives have IC50 up to about 0.98 µM.", "data": [{"molecular_target": "Calcium-dependent protein kinase 1 (Plasmodium falciparum (isolate 3D7)) (UniProt P62344)", "sequence (P62344 whole entry, looked up)": "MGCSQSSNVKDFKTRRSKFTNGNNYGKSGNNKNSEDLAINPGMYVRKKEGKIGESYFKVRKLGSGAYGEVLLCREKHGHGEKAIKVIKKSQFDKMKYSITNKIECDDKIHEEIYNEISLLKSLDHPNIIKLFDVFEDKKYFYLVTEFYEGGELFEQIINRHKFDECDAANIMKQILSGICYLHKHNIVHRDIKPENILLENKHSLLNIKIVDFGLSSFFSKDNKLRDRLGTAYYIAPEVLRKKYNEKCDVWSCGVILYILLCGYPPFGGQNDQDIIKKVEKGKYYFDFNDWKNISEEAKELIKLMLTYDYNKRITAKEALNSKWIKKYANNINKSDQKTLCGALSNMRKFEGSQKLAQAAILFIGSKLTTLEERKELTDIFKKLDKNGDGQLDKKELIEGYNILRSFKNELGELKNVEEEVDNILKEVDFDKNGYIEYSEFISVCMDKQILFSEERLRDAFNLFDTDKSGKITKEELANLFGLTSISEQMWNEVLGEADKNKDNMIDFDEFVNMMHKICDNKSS", "test": "PfCDPK1 kinase inhibitors, biochemical, TCAMS library (AID 1159585);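 note: inhibitors leave more ATP so luminescence rises with inhibition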", "conditions": "recombinant PfCDPK1, Kinase-Glo ATP depletion luminescence", "values": [{"compound": "COc1cc2nc(NCc3cccc(CNC(=O)c4ccc(-c5ccc(C(C)=O)cc5)cc4)c3)nc(N)c2cc1OC", "outcome": "inactive"}, {"compound": "COc1ccc(CCN(C)CCCOc2ccc(NC(=O)COc3cccc4sc5ccccc5c(=O)c34)cc2)cc1OC", "outcome": "inactive"}, {"compound": "O=S(=O)(c1ccc(OCc2ccc(Cl)cc2)cc1)c1cc2c(cc1O)CCN(C1CCC1)CC2", "outcome": "inactive"}, {"compound": "O=C(Nc1ccccc1)Nc1cccc(-c2nn3c(OCC4CCCCN4)cccc3c2-c2ccncc2)c1", "note": "(stereo not given)", "outcome": "inactive"}, {"compound": "Cc1nnsc1C(=O)Nc1cccc(-c2cccc(-c3nc4ccc(F)cc4[nH]3)c2)c1", "outcome": "inactive"}, {"compound": "CN(CCCNCc1cccc2ccccc12)CCCNCc1cccc2ccccc12", "outcome": "inactive"}, {"compound": "C[C@@H](Nc1nc(NCc2ccccc2)c2sccc2n1)c1ccccc1", "outcome": "inactive"}, {"compound": "CN(C)CCCOc1ccccc1CN1CC[C@H](NC(=O)c2ccc(Cl)c(Cl)c2)C1", "outcome": "inactive"}, {"compound": "COc1ccc(-c2cccc(NC(=O)c3cccc(C#N)c3)c2)cc1CN1CCNCC1", "outcome": "inactive"}, {"compound": "Cc1nc2c(Nc3nc(-c4ccncc4)cs3)ncnc2n1-c1ccccc1Cl", "outcome": "inactive"}, {"compound": "Fc1ccc(Nc2ccnc3cc(-c4ccc(CN5CCOCC5)o4)ccc23)c(Cl)c1", "outcome": "inactive"}, {"compound": "O=C(/C=C/c1ccc(Cl)c(Cl)c1)NCCCCCN1CCC(NC(=O)Nc2ccc([N+](=O)[O-])cc2)CC1", "outcome": "inactive"}, {"compound": "CO/C(=C\\C=C\\c1cc2cc(Cl)c(Cl)cc2[nH]1)C(=O)NC1CCN(CCCc2ccccc2)CC1", "outcome": "inactive"}, {"compound": "COc1ccc2cc(CNCCCCCCNCc3ccc4cc(OC)ccc4c3)ccc2c1", "outcome": "inactive"}, {"compound": "O=C(/C=C/c1cccc(C(F)(F)F)c1)NCCCCCN1CCC(c2c[nH]c3ccccc23)CC1", "outcome": "inactive"}, {"compound": "CC(C)CCN1CCCN(Cc2cccc(NC(=O)c3cc4ccccc4s3)c2)CC1", "outcome": "inactive"}, {"compound": "CNCCNCc1ccc(-c2ccc(-c3nc4c(C)cccc4[nH]3)cc2)cc1", "outcome": "inactive"}, {"compound": "CS(=O)(=O)CCNCc1cccc(-c2cc3c(Nc4ccc5c(cnn5Cc5ccccc5)c4)ncnc3s2)c1", "outcome": "inactive"}, {"compound": "Cc1cc(N2CCCC2)nc(Nc2ccc(NC(=O)c3ccccc3)cc2)n1", "outcome": "inactive"}, {"compound": "CN1C[C@@H](c2ccccc2)c2cc(O)c(CN3CCCCC3)cc2C[C@H]1Cc1ccccc1", "outcome": "inactive"}, {"compound": "CN(Cc1cccc(C#N)c1)C1CCN(c2cc(NC(=O)c3ccc(F)cc3)ccn2)CC1", "outcome": "inactive"}, {"compound": "CCC1N=C(N)N=C(N)N1OCCCOc1c(Cl)cc(Cl)cc1Cl", "note": "(stereo not given)", "outcome": "inactive"}, {"compound": "O=c1c2c([nH]c3cc(Cl)ccc13)CCCC2", "outcome": "inactive"}, {"compound": "COc1cc(F)c2nccc([C@@H](O)CN3CCC(NCc4nc5c(F)cccc5[nH]4)CC3)c2c1", "outcome": "inactive"}, {"compound": "Cc1cc(NC(=O)Nc2ccc(I)c(OCCN(C)C)c2)ccc1Br", "outcome": "inactive"}, {"compound": "Cc1c(-c2cccc(NC(=O)C(C)(C)Oc3ccc(Cl)cc3)c2)nc2ncccn12", "outcome": "inactive"}, {"compound": "CCS(=O)(=O)c1ccc(-c2cnc3[nH]cc(-c4ccc(N)cc4)c3c2)cc1", "outcome": "inactive"}, {"compound": "COc1ccc(C)c(Nc2ccnc(Nc3ccc(-c4cnc[nH]4)cc3)n2)c1", "outcome": "inactive"}, {"compound": "Oc1ccc(CCNc2nc(NCCCOc3ccccc3-c3ccc(C(F)(F)F)cc3)nc(N3CCNCC3)n2)cc1", "outcome": "inactive"}, {"compound": "CCCn1c(=N)c(C(=O)NCCc2ccccc2)cc2c(=O)n3cccc(C)c3nc21", "outcome": "inactive"}, {"compound": "CN(C)c1ccc(-c2ccc(C(=O)NC3CCN(Cc4ccc(F)cc4)CC3)s2)cc1", "outcome": "inactive"}, {"compound": "CC(=O)N[C@@H]1c2cc(C(C)=O)ccc2OC(C)(C)[C@@H]1O", "outcome": "inactive"}, {"compound": "COc1cccc(-c2cnc(N)c(-c3nc4ccc(C(F)(F)F)cc4[nH]3)c2)c1", "outcome": "inactive"}, {"compound": "COc1ccc(CNC(=O)Nc2cc3cc(-c4ccc(CN5CCCC5)cc4)ccc3n3c(C)nnc23)cc1", "outcome": "inactive"}, {"compound": "O=C(Cc1cn(-c2ccccc2)nc1-c1ccc(Cl)cc1)Nc1nccs1", "outcome": "inactive"}, {"compound": "COc1cccc(CN(C(=O)Nc2ccccc2F)[C@H]2C[C@H]3C(=O)Nc4cc(F)ccc4C(=O)N3C2)c1", "outcome": "inactive"}, {"compound": "Cc1cc(NN=Cc2ccc([N+](=O)[O-])cc2)c2ccc(F)cc2n1", "outcome": "inactive"}, {"compound": "N#Cc1cccc(-c2cccc(C(=O)NC3CCC(CCN4CCc5ccc(C#N)cc5CC4)CC3)c2)c1", "note": "(stereo not given)", "outcome": "inactive"}, {"compound": "Cc1cc(NC(=O)Nc2ccc3nccc(N4CCN(C)CC4)c3c2)ccc1Br", "outcome": "inactive"}, {"compound": "O[C@@H](c1ccccc1)[C@@H]1CN(CCc2ccccc2)CC[C@@]1(O)c1ccccc1", "outcome": "inactive"}]}, {"molecular_target": "Plasmodium falciparum protein kinase 6 (PK6, PF3D7_1337100) (UniProt Q8IDW1)", "sequence (Q8IDW1 1-305)": "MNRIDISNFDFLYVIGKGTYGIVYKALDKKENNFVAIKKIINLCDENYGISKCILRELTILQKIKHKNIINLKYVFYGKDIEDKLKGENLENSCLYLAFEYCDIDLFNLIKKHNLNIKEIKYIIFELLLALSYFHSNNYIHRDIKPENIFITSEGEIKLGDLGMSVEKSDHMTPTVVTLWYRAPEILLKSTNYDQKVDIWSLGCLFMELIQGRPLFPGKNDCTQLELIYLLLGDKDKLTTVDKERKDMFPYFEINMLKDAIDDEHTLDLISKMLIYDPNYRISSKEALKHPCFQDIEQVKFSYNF", "test": "PfPK6 kinase inhibitors, biochemical, TCAMS library (AID 1159586; call rule not given here)", "conditions": "recombinant PfPK6, Kinase-Glo ATP depletion luminescence", "values": [{"compound": "COc1cc2nc(NCc3cccc(CNC(=O)c4ccc(-c5ccc(C(C)=O)cc5)cc4)c3)nc(N)c2cc1OC", "outcome": "inactive"}, {"compound": "COc1ccc(CCN(C)CCCOc2ccc(NC(=O)COc3cccc4sc5ccccc5c(=O)c34)cc2)cc1OC", "outcome": "inactive"}, {"compound": "O=S(=O)(c1ccc(OCc2ccc(Cl)cc2)cc1)c1cc2c(cc1O)CCN(C1CCC1)CC2", "outcome": "inactive"}, {"compound": "O=C(Nc1ccccc1)Nc1cccc(-c2nn3c(OCC4CCCCN4)cccc3c2-c2ccncc2)c1", "note": "(stereo not given)", "outcome": "inactive"}, {"compound": "Cc1nnsc1C(=O)Nc1cccc(-c2cccc(-c3nc4ccc(F)cc4[nH]3)c2)c1", "outcome": "inactive"}, {"compound": "CN(CCCNCc1cccc2ccccc12)CCCNCc1cccc2ccccc12", "outcome": "inactive"}, {"compound": "C[C@@H](Nc1nc(NCc2ccccc2)c2sccc2n1)c1ccccc1", "outcome": "inactive"}, {"compound": "CN(C)CCCOc1ccccc1CN1CC[C@H](NC(=O)c2ccc(Cl)c(Cl)c2)C1", "outcome": "inactive"}, {"compound": "COc1ccc(-c2cccc(NC(=O)c3cccc(C#N)c3)c2)cc1CN1CCNCC1", "outcome": "inactive"}, {"compound": "Cc1nc2c(Nc3nc(-c4ccncc4)cs3)ncnc2n1-c1ccccc1Cl", "outcome": "inactive"}, {"compound": "Fc1ccc(Nc2ccnc3cc(-c4ccc(CN5CCOCC5)o4)ccc23)c(Cl)c1", "outcome": "inactive"}, {"compound": "O=C(/C=C/c1ccc(Cl)c(Cl)c1)NCCCCCN1CCC(NC(=O)Nc2ccc([N+](=O)[O-])cc2)CC1", "outcome": "inactive"}, {"compound": "CO/C(=C\\C=C\\c1cc2cc(Cl)c(Cl)cc2[nH]1)C(=O)NC1CCN(CCCc2ccccc2)CC1", "outcome": "inactive"}, {"compound": "COc1ccc2cc(CNCCCCCCNCc3ccc4cc(OC)ccc4c3)ccc2c1", "outcome": "inactive"}, {"compound": "O=C(/C=C/c1cccc(C(F)(F)F)c1)NCCCCCN1CCC(c2c[nH]c3ccccc23)CC1", "outcome": "inactive"}, {"compound": "CC(C)CCN1CCCN(Cc2cccc(NC(=O)c3cc4ccccc4s3)c2)CC1", "outcome": "inactive"}, {"compound": "CNCCNCc1ccc(-c2ccc(-c3nc4c(C)cccc4[nH]3)cc2)cc1", "outcome": "inactive"}, {"compound": "CS(=O)(=O)CCNCc1cccc(-c2cc3c(Nc4ccc5c(cnn5Cc5ccccc5)c4)ncnc3s2)c1", "outcome": "inactive"}, {"compound": "Cc1cc(N2CCCC2)nc(Nc2ccc(NC(=O)c3ccccc3)cc2)n1", "outcome": "inactive"}, {"compound": "CN1C[C@@H](c2ccccc2)c2cc(O)c(CN3CCCCC3)cc2C[C@H]1Cc1ccccc1", "outcome": "inactive"}, {"compound": "CN(Cc1cccc(C#N)c1)C1CCN(c2cc(NC(=O)c3ccc(F)cc3)ccn2)CC1", "outcome": "inactive"}, {"compound": "CCC1N=C(N)N=C(N)N1OCCCOc1c(Cl)cc(Cl)cc1Cl", "note": "(stereo not given)", "outcome": "inactive"}, {"compound": "O=c1c2c([nH]c3cc(Cl)ccc13)CCCC2", "outcome": "inactive"}, {"compound": "COc1cc(F)c2nccc([C@@H](O)CN3CCC(NCc4nc5c(F)cccc5[nH]4)CC3)c2c1", "outcome": "inactive"}, {"compound": "Cc1cc(NC(=O)Nc2ccc(I)c(OCCN(C)C)c2)ccc1Br", "outcome": "inactive"}, {"compound": "Cc1c(-c2cccc(NC(=O)C(C)(C)Oc3ccc(Cl)cc3)c2)nc2ncccn12", "outcome": "inactive"}, {"compound": "CCS(=O)(=O)c1ccc(-c2cnc3[nH]cc(-c4ccc(N)cc4)c3c2)cc1", "outcome": "inactive"}, {"compound": "COc1ccc(C)c(Nc2ccnc(Nc3ccc(-c4cnc[nH]4)cc3)n2)c1", "outcome": "inactive"}, {"compound": "Oc1ccc(CCNc2nc(NCCCOc3ccccc3-c3ccc(C(F)(F)F)cc3)nc(N3CCNCC3)n2)cc1", "outcome": "inactive"}, {"compound": "CCCn1c(=N)c(C(=O)NCCc2ccccc2)cc2c(=O)n3cccc(C)c3nc21", "outcome": "inactive"}, {"compound": "CN(C)c1ccc(-c2ccc(C(=O)NC3CCN(Cc4ccc(F)cc4)CC3)s2)cc1", "outcome": "inactive"}, {"compound": "CC(=O)N[C@@H]1c2cc(C(C)=O)ccc2OC(C)(C)[C@@H]1O", "outcome": "inactive"}, {"compound": "COc1cccc(-c2cnc(N)c(-c3nc4ccc(C(F)(F)F)cc4[nH]3)c2)c1", "outcome": "inactive"}, {"compound": "COc1ccc(CNC(=O)Nc2cc3cc(-c4ccc(CN5CCCC5)cc4)ccc3n3c(C)nnc23)cc1", "outcome": "inactive"}, {"compound": "O=C(Cc1cn(-c2ccccc2)nc1-c1ccc(Cl)cc1)Nc1nccs1", "outcome": "inactive"}, {"compound": "COc1cccc(CN(C(=O)Nc2ccccc2F)[C@H]2C[C@H]3C(=O)Nc4cc(F)ccc4C(=O)N3C2)c1", "outcome": "inactive"}, {"compound": "Cc1cc(NN=Cc2ccc([N+](=O)[O-])cc2)c2ccc(F)cc2n1", "outcome": "inactive"}, {"compound": "N#Cc1cccc(-c2cccc(C(=O)NC3CCC(CCN4CCc5ccc(C#N)cc5CC4)CC3)c2)c1", "note": "(stereo not given)", "outcome": "inactive"}, {"compound": "Cc1cc(NC(=O)Nc2ccc3nccc(N4CCN(C)CC4)c3c2)ccc1Br", "outcome": "inactive"}, {"compound": "O[C@@H](c1ccccc1)[C@@H]1CN(CCc2ccccc2)CC[C@@]1(O)c1ccccc1", "outcome": "inactive"}]}]}
